Experimental data: ChEMBL document CHEMBL1157539, “Thousands of chemical starting points for antimalarial lead identification” (Nature, 2010)

The compounds below were run on Plasmodium falciparum (assay: GSK_TCMDC: Inhibition of Plasmodium falciparum Dd2 in whole red blood cells, using parasite LDH activity as an index of growth. Test compounds present at 2uM).
Format: functional
Work on CC(CN1CCN(C)CC1)C(=O)Nc1ccc(-c2ccc(-c3nc4cc(F)ccc4[nH]3)cc2)cc1 (centres undefined) yielded an Inhibition of 87%. With Cc1ccc(Oc2ccc(NC(=O)CNc3ccccc3N3CCCC3=O)cc2)cc1 the Inhibition was 97%. Compound CCN(CC)CCCCNc1cc(-c2[nH]c(-c3c(Cl)cccc3Cl)nc2-c2ccc3cc(OC)ccc3c2)ccn1.O=C(O)C(F)(F)F has an Inhibition of 93%. COc1ccc2c(c1C1CCN(CCCCNC(=O)c3ccc(-c4ccc(Cl)cn4)cc3)CC1)CCCC2 showed an Inhibition of 49%. Compound CCCC(CC)n1ccc2c3c(N)nc(N)nc3ccc21.CS(=O)(=O)O (centres undefined) has an Inhibition of 97%. In the case of O=C(NCCCN1CCCCC1)c1ccc(Nc2nccc(Nc3ccc(Oc4ccccc4)cc3)n2)cc1, the Inhibition is reported as 61%. CCCCCCNC(=N)c1ccc2[nH]c(-c3ccc(O)cc3)nc2c1.Cl gave an Inhibition of 99%. Compound COc1ccc(-n2ncc(C(=O)N3CCC4(C3)C(=O)N(c3ccccc3)c3ccccc34)c2C)cc1 (centres undefined) has an Inhibition of 91%. Work on Cc1cccc2nc(-c3ccc(-c4ccc(CN5CCC(CO)CC5)cc4)s3)[nH]c12.O=C(O)C(F)(F)F yielded an Inhibition of 82%.

Each compound was assayed on HepG2 (assay: GSK_TCMDC: Percent inhibition of human HepG2 cell line. Test compounds present at 10uM.).
Format: functional
In the case of CN1CCN(CC2(Nc3nccc(NCc4ccc(Cl)cc4Cl)n3)CCCCC2)CC1, the Inhibition is reported as 98%. Work on COc1ccc(CN(C)CCCc2ccc(NC(=O)c3cc4ccccc4[nH]3)cc2)cc1OC.O=C(O)/C=C/C(=O)O yielded an Inhibition of 39%. Work on COc1ccc(S(=O)(=O)Nc2ccc(C(=O)NCc3ccc(C(F)(F)F)cc3)cc2)cc1N1CCN(CC2CC2)CC1.O=C(O)C(F)(F)F yielded an Inhibition of 34%. In the case of CCn1c(Cc2ccccc2)nnc1Sc1ccc([N+](=O)[O-])c(C#N)c1, the Inhibition is reported as 8%. O=C(CCc1cccnc1)Nc1cccc(-c2ccc(-c3nc4cc(C(F)(F)F)ccc4[nH]3)cc2)c1 gave an Inhibition of 38%. Work on COc1ccc(Cl)cc1N1CCN(CCCNC(=O)c2ccc(-c3nc4cc5ccccc5cc4[nH]3)c(F)c2)CC1 yielded an Inhibition of 12%. Work on COc1cccc(C2C(C(=O)Nc3ccccc3)=C(C)N=c3sc(=Cc4ccc(O)cc4)c(=O)n32)c1 (centres undefined) yielded an Inhibition of 15%. In the case of Cc1cccc2nc(-c3ccc(-c4ccc(CNCCNC(=O)c5ccnn5C)cc4)s3)[nH]c12.O=C(O)C(F)(F)F, the Inhibition is reported as 20%. Compound O=C(NCCCN1CCOCC1)c1cccc(Nc2nccc(Nc3ccc(Oc4ccccc4)cc3)n2)c1 has an Inhibition of 34%. COc1cccc(C(=O)NCc2nnc(S)n2-c2ccc(Cl)c(Cl)c2)c1 gave an Inhibition of 0%. Cc1cccc2nc(-c3cccc(-c4ccc(NC(=O)C5CCN(C)CC5)cc4)c3)[nH]c12 was tested, and the Inhibition was 16%. For COc1ccccc1/C=C/C(=O)N(C)C1CCN(CCCCCNC(=O)/C=C/c2ccc(Cl)c(Cl)c2)CC1, the Inhibition was 71%. In the case of Cc1ccc2[nH]c(C)cc(=NN=Cc3cccc(F)c3)c2c1, the Inhibition is reported as 6%. In the case of CC1CCCCN1Cc1cccc(-c2c[nH]c3nc(NC4CCCC4)ncc23)c1.O=C(O)C(F)(F)F (centres undefined), the Inhibition is reported as 0%. COc1ccc(OCCCN2CCCCC2)cc1S(=O)(=O)c1ccc(OCc2ccc(C(F)(F)F)cc2)cc1.Cl gave an Inhibition of 52%. COc1ccc(C2C(C(=O)Nc3cc(C)ccc3OC)c3ccccc3C(=O)N2C)cc1 (centres undefined) was tested, and the Inhibition was 3%. O=C(O)C(F)(F)F.O=S(=O)(NCCN1CCCC1)c1ccc(-c2ccc(CNCc3ccc(F)cc3)cc2)cc1 showed an Inhibition of 42%. With COc1cccc(CNC[C@@H](O)[C@H](Cc2ccccc2)NC(=O)c2cc(C3CCCC3)cc(N3CCCCS3(=O)=O)c2)c1.Cl the Inhibition was 7%. In the case of COc1cccc(-c2ccc(NC(=O)C3CCCN(Cc4cccc(OC)c4O)C3)cc2)c1 (centres undefined), the Inhibition is reported as 13%. For COc1cc(C(=O)NC2CCc3ccccc32)cc(Cl)c1OC (centres undefined), the Inhibition was 12%. Work on CC(=O)N/N=C/[C@H](CCc1ccccc1)NC(=O)[C@H](CC(C)C)NC(=O)c1ccc(F)cc1 yielded an Inhibition of 2%. FC(F)(F)c1ccc2[nH]ccc(=NN=Cc3ccccc3Cl)c2c1 gave an Inhibition of 0%. Cc1cccc2nc(-c3ccc(-c4ccc(NC(=O)Nc5ccsc5)cc4)s3)[nH]c12 was tested, and the Inhibition was 74%. Work on COc1ccc(C(=O)CCC(=O)N(Cc2ccc(-c3ccc(CNCCc4ccccc4)cn3)cc2)C(C)CN(C)C)cc1F.O=C(O)C(F)(F)F (centres undefined) yielded an Inhibition of 20%. With N#Cc1ccc(N2CCN(C(=O)c3cccc(-c4noc(C(F)(F)F)n4)c3)CC2)nc1 the Inhibition was 18%. COc1ccc(CNC(=O)NC2CCN(c3ccnc(Nc4cc(OC)c(OC)c(OC)c4)n3)C2)cc1 (centres undefined) gave an Inhibition of 0%. Cc1nc2nc(N)nc(N)c2c(C)c1Cc1ccc(C#N)cc1.Cl showed an Inhibition of 69%. Compound COc1ccc2nccc([C@@H](O)CN3CCC(NC(=O)/C=C/c4cc([N+](=O)[O-])ccc4OC)CC3)c2c1 has an Inhibition of 12%. Compound Clc1cc(Nc2ccnc3ccc(Br)cc23)ccc1Oc1ccc(Cl)c2ccccc12 has an Inhibition of 6%. In the case of O=C(N[C@H]1CCN(Cc2ccc(OC3CCN(Cc4ccccc4)CC3)c(Br)c2)C1)c1ccc(Cl)c(Cl)c1.O=C(O)C(F)(F)F, the Inhibition is reported as 55%. In the case of O=C(Nc1ccc(S(=O)(=O)NCCCN2CCOCC2)cc1)c1cc(-c2ccccc2)[nH]n1, the Inhibition is reported as 16%. Compound CC(CN1CCN(C)CC1)C(=O)Nc1ccc(-c2ccc(-c3nc4cc(F)ccc4[nH]3)cc2)cc1 (centres undefined) has an Inhibition of 19%. In the case of Cc1ccc(Oc2ccc(NC(=O)CNc3ccccc3N3CCCC3=O)cc2)cc1, the Inhibition is reported as 14%. For CCN(CC)CCCCNc1cc(-c2[nH]c(-c3c(Cl)cccc3Cl)nc2-c2ccc3cc(OC)ccc3c2)ccn1.O=C(O)C(F)(F)F, the Inhibition was 23%. Work on COc1ccc2c(c1C1CCN(CCCCNC(=O)c3ccc(-c4ccc(Cl)cn4)cc3)CC1)CCCC2 yielded an Inhibition of 29%. With CCCC(CC)n1ccc2c3c(N)nc(N)nc3ccc21.CS(=O)(=O)O (centres undefined) the Inhibition was 67%. With O=C(NCCCN1CCCCC1)c1ccc(Nc2nccc(Nc3ccc(Oc4ccccc4)cc3)n2)cc1 the Inhibition was 30%. In the case of CCCCCCNC(=N)c1ccc2[nH]c(-c3ccc(O)cc3)nc2c1.Cl, the Inhibition is reported as 0%. COc1ccc(-n2ncc(C(=O)N3CCC4(C3)C(=O)N(c3ccccc3)c3ccccc34)c2C)cc1 (centres undefined) was tested, and the Inhibition was 45%. Cc1cccc2nc(-c3ccc(-c4ccc(CN5CCC(CO)CC5)cc4)s3)[nH]c12.O=C(O)C(F)(F)F gave an Inhibition of 15%.
